Compound activity deposited in PubChem by several laboratories.
Compounds with a hit are over-represented: about 4.2% of the library has one in this group of screens.
NALP3 yeast inh: blocks the NALP3 inflammasome reconstituted in yeast; AID 2825; hit rate 0.39% among 330,000; Yeast reconstituted NLRP3/ASC/caspase-1, beta-gal luminescence, 24 h; inhibition, % at 10 µM;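 active means inhibition of 50% or more; inactive means inhibition below 50%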;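 further: plate controls were induced DMSO wells for no effect and uninduced yeast grown without galactose for full effect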
V-ATPase pHluor: alters yeast V-ATPase proton transport. S. cerevisiae, pHLuorin cytosolic pH fluorescence. response, % at 10 µM. hit rate 0.37% among 350,000; in the data active means response mostly above about 7.3%, no sharp cut-off; inactive means mostly below about 5.4%; further: actives read high
tim23-1 inh: tim23-1 yeast growth inhibition; S. cerevisiae tim23-1 growth, BacTiter-Glo luminescence, 24 h; inhibition, % at 20 µM; AID 463212; hit rate 1.3% among 330,000;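 active means growth inhibition of the mutant yeast at or above 50%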;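 further: temperature-sensitive mutant grown at 25 °C; plate controls were DMSO-treated mutant yeast for no effect and medium wells lacking yeast for full effect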
tim10-1 inh: inhibits growth of tim10-1 mutant yeast; S. cerevisiae tim10-1 ts strain growth, BacTiter-Glo, 24 h; hit rate 2.2% among 330,000; AID 463190; inhibition, % at 20 µM;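 active means inhibition of at least 40%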;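 further: mutant grown at 25 °C; 0% = DMSO wells with yeast and 100% = wells holding no yeast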
NALP1 inh: blocks the NALP1 inflammasome reconstituted in yeast; AID 2071; hit rate 0.61% among 280,000; S. cerevisiae NALP1/ASC/caspase-1 growth, X-gal OD620, 72 h; inhibition, % at 10 µM; in the data active means inhibition mostly above about 24%, no sharp cut-off; inactive means mostly below about 32%
TIM10 inh: growth inhibitors of TIM10 yeast strain | S. cerevisiae TIM10 strain growth, BacTiter-Glo luminescence, 24 h | inhibition, % at 10 µM | hit rate 1.4% among 330,000;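 active means inhibition of 40% or more at the single tested concentration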;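 further: wild-type TIM10 isogenic control strain grown at permissive 25 °C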
tim10-1 confirm: tim10-1 yeast growth inhibition, confirmed. shares compounds with tim10-1 inh. S. cerevisiae tim10-1 ts strain growth, BacTiter-Glo, 24 h. inhibition, % at 20 µM. hit rate 56% among 7,400;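 active means inhibition of yeast growth at or above a set limit in either of two repeat tests at 20 µM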;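 further: tim10-1 mutant grown at permissive 25 °C to find synthetic lethal compounds; 0% = DMSO yeast wells and 100% = medium wells without yeast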
* marks the source's active call; other numbers are inactive results; . = no result given.

SMILES	NALP3 yeast inh	V-ATPase pHluor	tim23-1 inh	tim10-1 inh	NALP1 inh	TIM10 inh	tim10-1 confirm
N/C(=N\OC(=O)COc1ccc(Cl)cc1Br)c1ccncc1	.	-2	.	.	20	.	.
CN1C(=O)Cc2cc(S(=O)(=O)NCc3c(F)cccc3Cl)ccc21	18	-2	-11	4	17	-2	.
Cc1cccc(C(=O)N/N=C/c2coc3ccccc3c2=O)c1	16	4	50	8	8	22	.
CC(C)CCNC(=O)NC(=O)COC(=O)/C=C/c1cccc([N+](=O)[O-])c1	16	0	18	42*	4	25	18
CC1=NN(c2ccccc2)C(=O)/C1=C\C=C1/N(C)c2ccccc2C1(C)C	42	-2	-22	42*	34	13	19
CCN(CC(=O)Nc1ccc(NC(C)=O)cc1)C(=O)c1ccc(N2CCCC2)c([N+](=O)[O-])c1	17	4	3	3	.	-3	.
COc1cc(OC)cc(C(=O)N2CCN(Cc3ccccc3Br)CC2)c1	2	-2	43	26	-8	31	.
O=C(NNC(=O)C1CCN(c2ncccn2)CC1)c1ccc(Cl)cc1	11	0	-5	-21	-10	-4	.
CC(=O)c1cc(C)c(OC(=O)c2ccccc2)c(C)c1	.	0	.	.	.	.	.
O=C(Nc1ccc(S(=O)(=O)N2CCOCC2)cc1)c1ccc([N+](=O)[O-])o1	-6	-3	26	28	-6	18	.
CC(=O)c1cc2c(cc1NC(=O)c1c(-c3ccccc3)noc1C)OCO2	20	1	12	2	-8	7	.
CCC(=O)c1ccc(OCC(=O)OCC(=O)N2c3ccccc3CC2C)cc1 (stereo unspecified)	10	2	40	41*	.	-2	35*
O=C(Nc1cccc(Cl)c1)N1N=CCC1c1ccccc1 (stereo unspecified)	15	-4	39	48*	.	26	47*
Cc1ccc(-c2nc3cccnc3s2)cc1NS(C)(=O)=O	7	-1	13	44*	12	2	-7
Oc1ccc(C2=NN(c3ccccc3)C(c3ccc(F)cc3)C2)cc1 (stereo unspecified)	9	2	26	-4	-8	12	.
COc1ccc(N(CC(=O)Nc2cc(C)ccc2C)S(=O)(=O)c2c(C)[nH]c(=O)[nH]c2=O)cc1	7	1	-5	-8	-6	2	.
CC1CCN(C(=O)CSc2nc3c(cnn3-c3ccc(Cl)cc3)c(=O)[nH]2)CC1	11	2	-9	2	23	-16	.
Cc1cc(NC(=O)CN2C(=O)NC3(CCCCCC3)C2=O)no1	3	-2	13	-2	.	-1	.
CN1CCN(c2ccc(NC(=S)NC(=O)c3cccc4c(Br)cccc34)cc2)CC1	42	9	-3	47*	8	-1	-84
CCOC(=O)C1CCN(S(=O)(=O)c2cc(Br)cc3c2N(C(=O)C2CC2)CC3)CC1	8	-4	33	34	37	33	.
COc1ccc(/C=C/C(=O)c2oc3ccc(F)cc3c2C)cc1	-1	1	29	41*	13	27	31*
Cc1cccc2sc(NC(=O)C3c4ccccc4Oc4ccccc43)nc12	-1	2	36	41*	7	33	33*
Cc1c(OCC(=O)OC(C)(C)C)ccc2c3c(c(=O)oc12)CCC3	19	1	20	13	22	20	.
N#Cc1ccccc1S(=O)(=O)N1CCN(C(=O)C2CCC2)CC1	18	2	-2	97*	.	-2	4
Cc1cccc(N2CCN(C(=O)CCC(=O)N3Cc4ccccc4Oc4ncccc43)CC2)c1C	18	0	26	54*	17	-12	-20
SMILES	NALP3 yeast inh	V-ATPase pHluor	tim23-1 inh	tim10-1 inh	NALP1 inh	TIM10 inh	tim10-1 confirm
C/C(=N\NC(=S)NCc1ccccc1)c1ccccc1F	-6	-3	40	46*	2	31	34*
CC(C)(C)OC(=O)NCCc1nnc(SCC(=O)Nc2cccc(Cl)c2)o1	6	-2	1	9	-6	-2	.
COc1ccccc1N1CCN(C(=O)CN(Cc2ccccc2)S(C)(=O)=O)CC1	9	1	23	19	2	6	.
O=C(N/C(=C/c1cccc([N+](=O)[O-])c1)C(=O)N1CCCCC1)c1ccco1	6	-3	13	9	3	12	.
CC1CC(C)CN(S(=O)(=O)c2ccc(C(=O)Nc3nnc(C4CC4)o3)cc2)C1 (stereo unspecified)	15	1	45	47*	9	27	10
CC(/C=N/NC(=O)Cc1cccn1C)=C\c1ccccc1	9	2	15	7	36	-7	.
CCCC(=O)Nc1c(-c2cccc(OC)c2)c(=O)c2ccccc2n1C	12	-3	18	16	3	2	.
N#C/C(=C/c1ccc(N2CCCCCC2)o1)c1ccc(Cl)cc1	35	2	48	47*	18	39	28
CC1=NOC(=O)/C1=C/c1ccc(N(C)C)cc1	10	.	28	10	-9	-14	.
Cc1nc2c(-c3ccccc3)cnn2c(N)c1-c1ccccc1	10	0	39	43*	36	30	39*
O=C1c2ccccc2C(=O)C1c1ccccn1	13	3	-4	-25	3	-19	.
Cc1ccc(/C=C/C(=O)c2c(C)nc3ccccn23)cc1	20	0	35	37	22	39	.
CCOC(=O)C1CCCN(C(=O)c2ccc3oc(CCc4ccccc4)nc3c2)C1 (stereo unspecified)	8	-1	30	42*	17	10	8
CCN(CC)C(=O)CSc1ncnc2sc(-c3ccccc3)cc12	14	.	24	46*	12	16	23
CCOC(=O)N1CCN(S(=O)(=O)c2ccc(C(=O)NNc3nc4c(C)cc(C)cc4s3)cc2)CC1	9	.	22	6	27	-57	.
CCCCCCCC[n+]1cccc2c3ccccc3ccc21	11	1	-17	-60	11	-36	.
O=C(COC(=O)c1ncc(Cl)c(Cl)c1Cl)NC1CCCCCC1	-1	1	30	43*	.	11	19
COc1ccc(-c2oc3cccnc3c2/C=C/c2ccc(OC)c(OC)c2)cc1	22	-2	37	41*	-14	18	14
CCn1c(=S)sc2c(=O)n(-c3ccccc3)c(SC)nc21	3	0	42	48*	-6	37	49*
Cc1cccc(C(=O)NNC(=S)NC(=O)c2ccccc2)c1	39	0	8	17	.	0	.
Cc1nc(NS(=O)(=O)c2ccc(Br)cc2)c2c3c(sc2n1)CCC3	10	-3	32	14	0	20	.
COc1ccc(S(=O)(=O)N(C)C[C@@H]2OCCCC[C@@H](C)Oc3ccc(NC(=O)NC(C)C)cc3C(=O)N([C@H](C)CO)C[C@@H]2C)cc1	.	2	.	.	.	.	.
